Assay outcomes deposited in PubChem BioAssay by National Center for Advancing Translational Sciences (NCATS).
An excerpt weighted towards active compounds, which were near 19% of everything screened.
IL1B secr inh = inflammasome signaling inhibition, IL-1 beta readout | AID 743279 | actives 4.7% (n = 360,000) | THP-1 LPS/ATP IL-1B secretion, AlphaLISA, 16 h; stronger effect = lower value | activity change, % at 57.5 µM; in the data active = activity change below about -50%; inconclusive = mostly about -30% to -49%
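Secreted IL-1B measured by AlphaLISA bead assay after 16 h compound exposure of THP-1 cells; compounds (final up to 57.5 uM) added 1 h before LPS (250 ng/mL) and ATP (1.25 mM) stimulation; lower signal means less secretion.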
DT40 TDP1 no CPT = qHTS for Inhibitors of human tyrosyl-DNA phosphodiesterase 1 (TDP1): qHTS in cells in absence of CPT. DT40 Tdp1-/- hTDP1 cells, no CPT, ATP luminescence, 48 h. Potency, µM (titrated, usually from 46.2 µM), usual class: inhibitors. actives 15% (n = 420,000); note: nearly all actives have a fitted effect of over 55% in size
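Chicken DT40 Tdp1-/- cells complemented with human TDP1, screened without camptothecin (DMSO vehicle only), 400 cells/well. Compounds pin-transferred, cells incubated at 37 °C for at least 48 hr. Growth read as ATP-dependent luminescence (CellTiter-Glo, 30 min at RT).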
Giardia killer = kills Giardia lamblia. Giardia lamblia trophozoite viability. actives 0.15% (n = 340,000). activity change, % at 7.66 µM, hits read low; in the data active = activity change below about -80%; inconclusive = between about -30% and that limit;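 note: parasites exposed to compound for two days anaerobically before the ATP read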
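Trophozoites 100 cells/well + cpd; 48 hrs, 37 deg C, anaerobic. ATPLite 1-Step added, 15-30 min RT, luminescence read (ATP-based viability).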
ELG1 DNA repair = ELG1-dependent DNA repair inhibition. HEK293T ELG1-luciferase reporter, luminescence, 16 h; DNA damage induced by 5-fluorouridine. actives 2.3% (n = 330,000). AID 504467. Potency, µM (doses to about 46.1 µM), hits mostly inhibitors; note: nearly all actives have a fitted effect of over 55% in size
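In this reporter screen, reduction of luminescence relative to DMSO vehicle indicated activity. Compounds and 5-fluorouridine were added together to 2,000 cells per well, incubated for 16 hr at 37 °C, then developed with ONE-Glo.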
TDP1 inh = inhibitors of human tyrosyl-DNA phosphodiesterase TDP1. recombinant TDP1, AlphaScreen DNA substrate cleavage. Q9NUW8. Potency, µM (highest dose often 130 µM), most hits filed as inhibitors. actives 0.28% (n = 350,000); note: nearly all actives have a fitted effect of over 40% in size
Target sequence (Q9NUW8 whole entry, looked up): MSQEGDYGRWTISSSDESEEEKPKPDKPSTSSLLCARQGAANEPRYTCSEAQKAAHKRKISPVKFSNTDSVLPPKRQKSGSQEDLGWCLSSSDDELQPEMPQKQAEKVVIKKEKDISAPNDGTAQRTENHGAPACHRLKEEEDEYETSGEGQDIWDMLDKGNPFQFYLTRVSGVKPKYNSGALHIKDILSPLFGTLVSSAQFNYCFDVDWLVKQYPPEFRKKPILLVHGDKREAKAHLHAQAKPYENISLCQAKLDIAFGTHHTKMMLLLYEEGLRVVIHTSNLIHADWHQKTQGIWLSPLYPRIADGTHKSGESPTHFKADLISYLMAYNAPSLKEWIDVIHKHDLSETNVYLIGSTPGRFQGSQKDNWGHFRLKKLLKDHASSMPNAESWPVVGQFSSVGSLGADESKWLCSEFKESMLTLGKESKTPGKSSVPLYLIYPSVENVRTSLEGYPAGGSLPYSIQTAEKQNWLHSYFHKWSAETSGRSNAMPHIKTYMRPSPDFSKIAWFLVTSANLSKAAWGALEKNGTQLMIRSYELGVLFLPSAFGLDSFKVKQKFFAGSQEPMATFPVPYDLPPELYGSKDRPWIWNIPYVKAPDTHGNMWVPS
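Tdp1 1 nM final; 15 min RT w/ cpd; substrate 15 nM, 5 min; beads 10 ug/ml, 10 min; AlphaScreen read. Neg ctrl: no enzyme.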
TDP1 cell CPT = growth inhibition of DT40 Tdp1-/-;hTDP1 cells with camptothecin (screen for TDP1 inhibitors) | chicken DT40 Tdp1-/-;hTDP1 cells + 20 nM CPT, ATP luminescence, 48 h | Potency, µM (top dose mostly 46.2 µM), usual class: inhibitors | actives 12% (n = 420,000) | AID 686979; note: nearly all actives have a fitted effect of over 55% in size
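Chicken DT40 Tdp1-/- cells complemented with human TDP1, 400 cells/well, exposed to compounds plus 20 nM camptothecin for at least 48 h at 37 C; viability read as ATP content by CellTiter-Glo luminescence.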
Each line names hits and unclear results; the compound was inactive in the other large screens. Unless noted, calls come from the whole dose curve; as a rule, active = well fitted curve in the direction sought with a large enough effect; inconclusive = small, poorly fitted or top-dose-only effect, or another doubt; inactive = no such curve, though single readings can be large; an effect the other way counts as inactive or inconclusive.

S=C(Nc1ccccc1)N1CCC(C2CCN(C(=S)Nc3ccccc3)CC2)CC1	ELG1 DNA repair inconclusive
CCOC(=O)N1CCC(N2Cc3cccc(C(=O)Nc4ccccc4OC)c3C2=O)CC1	DT40 TDP1 no CPT 16µM, TDP1 cell CPT 23µM
CCCn1nnnc1NCc1ccccc1C	none
NCCC(=O)[N-][C@@H](Cc1cnc[nH]1)C(=O)O.[Zn]	none (no result: IL1B secr inh, Giardia killer, ELG1 DNA repair, TDP1 inh)
C[C@@H]1[C@H]2[C@@H](O[C@@H]3O[C@H](CO)[C@@H](O)[C@H](O)[C@H]3O)OC=C(C(=O)O)[C@H]2C[C@@H]1O	DT40 TDP1 no CPT 7.3µM, Giardia killer inconclusive, TDP1 cell CPT 7.3µM (no result: TDP1 inh)
Cc1cccc(C)c1NC(=O)CN(C)C(C)C(=O)Nc1ccccc1-c1ccccc1 (stereo not given)	TDP1 cell CPT inconclusive
O=C(Nc1ccccc1)C1=C(N2CCOCC2)/C(=C/c2cccnc2)CC1	none
CCc1cccc(CC)c1NC(=O)CN1CC(C)SC1=NC1CCCCC1 (stereo not given)	DT40 TDP1 no CPT 13µM, TDP1 cell CPT 21µM
CCCN1Cc2cccc(C(=O)Nc3ccc(OC)c(OC)c3)c2C1=O	none (no result: ELG1 DNA repair, TDP1 inh)
CCOc1ccccc1N(C(=O)c1snc(C(N)=O)c1N)C(C(=O)NC1CCCC1)c1ccco1 (stereo not given)	none
Cc1ccccc1N(C)C1=N[S+](=O)([O-])c2ccccc21	none (no result: IL1B secr inh, DT40 TDP1 no CPT, Giardia killer, ELG1 DNA repair, TDP1 cell CPT)
COc1ccc(Nc2ccc(S(=O)(=O)N3CCCCC3)cc2[N+](=O)[O-])cc1Cl	DT40 TDP1 no CPT inconclusive, TDP1 cell CPT inconclusive (no result: TDP1 inh)
COc1cc(OC)cc(-n2nc(C(=O)N3CC(C)CC(C)C3)c3ccccc3c2=O)c1 (stereo not given)	DT40 TDP1 no CPT inconclusive, ELG1 DNA repair 21µM
O=C(CC(c1cccs1)N1Cc2ccccc2C1=O)Nc1ccc(F)c(Cl)c1 (stereo not given)	DT40 TDP1 no CPT inconclusive (no result: IL1B secr inh, Giardia killer, ELG1 DNA repair)
CN1CCc2c(c3ccccc3n2C)C1	IL1B secr inh inconclusive
C=CC1=C2C=C(C3CC3)N(CCOC)C=C2C(=O)C(C)(OC(=O)c2ccco2)C1=O (stereo not given)	none (no result: IL1B secr inh, DT40 TDP1 no CPT, Giardia killer, ELG1 DNA repair, TDP1 cell CPT)
CCCn1c(SCc2nc(N)nc(N3CCCCC3)n2)nc2c1c(=O)n(C)c(=O)n2C	DT40 TDP1 no CPT inconclusive, ELG1 DNA repair inconclusive, TDP1 cell CPT inconclusive
O=C(NCc1nnc2n1CCN(Cc1ccccc1C(F)(F)F)CC2)c1ccncc1	none (no result: IL1B secr inh, Giardia killer, ELG1 DNA repair, TDP1 inh)
O=C(Oc1ccccc1)N1CCC2(CC1)CN(c1ccccn1)C2	DT40 TDP1 no CPT inconclusive (no result: IL1B secr inh, Giardia killer, ELG1 DNA repair, TDP1 inh)
Cc1noc(C)c1CSCC(=O)N(CC(C)C)c1c(N)n(Cc2ccccc2)c(=O)[nH]c1=O	none (no result: TDP1 inh)
Cc1cc(NC(=O)CSc2nnc(-c3ccccc3)o2)no1	DT40 TDP1 no CPT 23µM, ELG1 DNA repair inconclusive, TDP1 cell CPT inconclusive
O=C(O)C1CCN(Cc2cccnc2)CC1	none
COc1ccc(CN(C)CC(O)COc2ccc(-c3ccccc3)cc2)cc1OC (stereo not given)	IL1B secr inh -71, DT40 TDP1 no CPT inconclusive, TDP1 cell CPT 18µM
COc1ccc(-n2nnc3c(SC(C(C)=O)C(=O)N(C)C)ncnc32)cc1 (stereo not given)	DT40 TDP1 no CPT 16µM, ELG1 DNA repair inconclusive, TDP1 cell CPT 18µM
Nc1ccc(S(=O)(=O)NCC(=O)OC2CCOC2=O)cc1[N+](=O)[O-] (stereo not given)	TDP1 inh 25.1µM
CCc1sc(Nc2cccc(C)c2C)nc1-c1cc2cccc(OC)c2oc1=O	DT40 TDP1 no CPT 21µM, TDP1 cell CPT inconclusive (no result: IL1B secr inh, Giardia killer, ELG1 DNA repair)
O=C(CSc1nc2ccccc2nc1Cc1ccc(Cl)cc1)N1CCc2ccccc21	none (no result: IL1B secr inh, Giardia killer, ELG1 DNA repair)
CSc1ccc(S(=O)(=O)NCC(=O)OC2CCOC2=O)cc1[N+](=O)[O-] (stereo not given)	IL1B secr inh -68.5 (no result: TDP1 inh)
